Results filed as inconclusive are left out. Unmarked numbers belong to inactive results. Calls of active or inactive are those of the source. The call rests on the fitted dose curve; in most records, active means well fitted cell-killing curve with a large enough effect; inconclusive means small, poorly fitted or top-dose-only effect, or effect the other way; inactive means no such curve, though single readings can be large or run the other way.
Potency means the concentration at half of the fitted maximal effect.

The test can be described thus: Quantitative High-Throughput drug screen in 47 multiple myeloma cell lines against the NCATS MIPE library collection: OCIMY7_PLB cell viability assay (AID 1918987). Further: nearly all actives have a fitted effect of over 65% in size. The note with it: OCI-MY7 myeloma viability, CellTiter-Glo ATP, 48 h; series mostly up to 45.8 µM; viability (% of DMSO): at the top concentration. The method, boiled down: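 qHTS format: cells plated (500/well), pin-dosed with MIPE 4.0 compounds, kept 48 h at 37 °C. Readout was CellTiter-Glo luminescence, median RLU.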
For `COc1ccc(-c2cc3c(C)nc(N)nc3n(C3CCC(OCCO)CC3)c2=O)cn1` (centres undefined), the Potency is 118 nM (active).

Turning to `CCc1c2c(nc3ccc(O)cc13)-c1cc3c(c(=O)n1C2)COC(=O)[C@]3(O)CC`, the Potency is 1 nM (active).

Turning to `Cc1ccc(NC(=O)C2(c3ccc4c(c3)OC(F)(F)O4)CC2)nc1-c1cccc(C(=O)O)c1`, the Potency is 132 nM (active).

As to `C#Cc1cccc(Nc2ncnc3cc(OC)c(OCCCCCCC(=O)NO)cc23)c1`, the Potency was 148 nM (active).

As for `O=C(O)[C@H](Cc1c[nH]c2ccccc12)N1C(=O)c2ccccc2C1=O`, the Potency is 30300 nM (active).

With `O=C(O)c1ccc2cc(-c3ccc(O)c(C45CC6CC(CC(C6)C4)C5)c3)ccc2c1`, the Potency was 105 nM (active).

In the case of `CC(NCc1ccc2c(c1)nc(NC(=O)c1ccc(-c3cn[nH]c3)s1)n2CC(C)(C)O)C(C)(C)C` (centres undefined), the Potency was 148 nM (active).

As for `Cc1cc(N2CCOCC2)cc2[nH]c(-c3c(NC[C@@H](O)c4cccc(Cl)c4)cc[nH]c3=O)nc12`, the Potency was 105 nM (active).

As to `CC1(O)CC(c2nc(-c3ccc4ccc(-c5ccccc5)nc4c3)c3c(N)nccn23)C1` (centres undefined), the Potency is 209 nM (active).

As for `Nc1cc(C(F)(F)F)c(-c2cc(N3CCOCC3)nc(N3CCOCC3)n2)cn1`, the Potency was 590 nM (active).

Consider `Nc1ncnc2c1c(-c1cnc3[nH]ccc3c1)nn2C1CCCC1`, for which the Potency was 1180 nM (active).

Consider `CCN(CC)CCCCNc1ncc2cc(-c3cc(OC)cc(OC)c3)c(NC(=O)NC(C)(C)C)nc2n1`, for which the Potency was 18700 nM (active).

For the compound `CCOc1ccccc1OCCNC(C)Cc1ccc(OC)c(S(N)(=O)=O)c1` (centres undefined), the “viability (% of DMSO)” value was 143%.

Regarding `COc1cc2nccc(Oc3ccc(NC(=O)C4(C(=O)Nc5ccc(F)cc5)CC4)cc3)c2cc1OC`, the Potency was 18700 nM (active).
